Data reported in PubChem BioAssay (EPA / NIEHS).
“And” between values parts separate entries of the source, which are not always exact repeats. Identical values can stand only once. Results filed as inconclusive are left out. The source made the active and inactive calls. Rule for the calls, unless noted: active = hit-call score of the fitted dose curve at least 0.9, where 1 is the maximum; inconclusive = response in the unintended direction; inactive = score below 0.9.

Target: human CYP2B6, CYP2B6 (gene 1555) (UniProt P20813)
Sequence (P20813 whole entry, looked up): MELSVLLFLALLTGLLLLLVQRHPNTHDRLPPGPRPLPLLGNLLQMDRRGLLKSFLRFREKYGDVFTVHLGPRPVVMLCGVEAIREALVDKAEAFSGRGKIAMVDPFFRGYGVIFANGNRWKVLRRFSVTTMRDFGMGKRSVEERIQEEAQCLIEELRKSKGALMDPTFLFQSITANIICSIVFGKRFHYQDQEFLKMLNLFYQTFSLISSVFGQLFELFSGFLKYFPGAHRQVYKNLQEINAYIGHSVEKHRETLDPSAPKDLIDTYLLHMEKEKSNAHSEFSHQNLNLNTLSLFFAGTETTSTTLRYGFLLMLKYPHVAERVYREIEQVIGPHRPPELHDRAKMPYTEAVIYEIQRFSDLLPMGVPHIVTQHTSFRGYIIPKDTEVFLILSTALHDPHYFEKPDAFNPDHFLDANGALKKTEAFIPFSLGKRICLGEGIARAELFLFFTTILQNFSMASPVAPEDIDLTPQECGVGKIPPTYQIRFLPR
Assay: NVS_ADME_hCYP2B6: NovaScreen (NVS) CYP450-related Enzyme Activity (ADME) Assay for human CYP2B6 (AID 2283101)
Summary of the method: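 Cell-free recombinant enzyme assay with a fluorogenic substrate; fluorescence intensity read 1 hour after dosing. Loss of signal relative to acetonitrile negative control indicates inhibition. Primary screen run in duplicate at 10 uM, actives then tested in concentration series.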

| Compound | AC50 | outcome |
| --- | --- | --- |
| Clc1ccc(C2(Cn3cncn3)CC(Br)CO2)c(Cl)c1 (configuration not stated) | 1.16 µM (active) |  |
| CCOP(=S)(OCC)SCSP(=S)(OCC)OCC |  | inactive |
| CC(=O)[O][Hg][c]1ccccc1 | 6.73 µM (active) |  |
| O=C1C2(Cl)C3(Cl)C4(Cl)C(Cl)(Cl)C5(Cl)C3(Cl)C1(Cl)C5(Cl)C24Cl (configuration not stated) | 2.02 µM (active) and 4.09 µM (active) and 1.02 µM (active) |  |
| CC(C)(C)CC(C)(C)c1ccc(O)cc1 | 6.7 µM (active) |  |
| O=S(=O)(c1ccc(Cl)cc1)c1ccc(Cl)cc1 | 2.89 µM (active) |  |

Target: human CYP1A2, CYP1A2 (gene 1544) (UniProt P05177)
Sequence (P05177 whole entry, looked up): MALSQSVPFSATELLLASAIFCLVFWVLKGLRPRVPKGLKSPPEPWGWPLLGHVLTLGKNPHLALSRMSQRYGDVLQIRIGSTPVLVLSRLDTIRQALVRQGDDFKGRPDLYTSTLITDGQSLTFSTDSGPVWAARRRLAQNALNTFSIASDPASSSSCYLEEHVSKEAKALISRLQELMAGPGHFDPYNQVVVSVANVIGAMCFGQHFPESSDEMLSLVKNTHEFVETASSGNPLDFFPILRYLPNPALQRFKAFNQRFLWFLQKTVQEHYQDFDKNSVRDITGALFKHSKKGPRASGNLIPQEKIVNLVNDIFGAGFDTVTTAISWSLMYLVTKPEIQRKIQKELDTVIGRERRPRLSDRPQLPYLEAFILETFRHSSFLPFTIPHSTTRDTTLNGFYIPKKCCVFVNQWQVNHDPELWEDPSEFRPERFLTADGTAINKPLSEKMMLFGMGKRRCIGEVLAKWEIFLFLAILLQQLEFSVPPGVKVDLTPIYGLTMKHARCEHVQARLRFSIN
Assay: NVS_ADME_hCYP1A2: NovaScreen (NVS) CYP450-related Enzyme Activity (ADME) Assay for human CYP1A2 (AID 2283102);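 for AC50: potency for inhibition since loss of fluorescence marks reduced CYP1A2 activity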
Summary of the method: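 Cell-free recombinant human CYP1A2 expressed in insect cells, with fluorogenic substrate; fluorescence intensity read 0.5 h after dosing. Loss of signal relative to acetonitrile baseline scored. Primary screen in duplicate at 10 uM; actives retested in concentration series.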

| Compound | outcome | AC50 |
| --- | --- | --- |
| CCOP(=S)(OCC)SCSP(=S)(OCC)OCC | inactive |  |
| O=C(Nc1ccc2[nH]ccc2c1)c1cc2cc(F)ccc2n1Cc1cccc(F)c1 | inactive |  |
| Fc1ccc(C2(Cn3cncn3)OC2c2ccccc2Cl)cc1 (configuration not stated) |  | 5.36 µM (active) |
| COP(=S)(OC)Oc1ccc(Sc2ccc(OP(=S)(OC)OC)cc2)cc1 |  | 7.61 µM (active) |
| CC(=O)[O][Hg][c]1ccccc1 |  | 3.31 µM (active) |
| CCOC(=O)Nc1cccc(OC(=O)Nc2ccccc2)c1 |  | 11.4 µM (active) |
| Cn1sc(Cl)cc1=O | inactive |  |

Target: Cytochrome P450 2C18 (Homo sapiens) (UniProt P33260)
Sequence (P33260 whole entry, looked up): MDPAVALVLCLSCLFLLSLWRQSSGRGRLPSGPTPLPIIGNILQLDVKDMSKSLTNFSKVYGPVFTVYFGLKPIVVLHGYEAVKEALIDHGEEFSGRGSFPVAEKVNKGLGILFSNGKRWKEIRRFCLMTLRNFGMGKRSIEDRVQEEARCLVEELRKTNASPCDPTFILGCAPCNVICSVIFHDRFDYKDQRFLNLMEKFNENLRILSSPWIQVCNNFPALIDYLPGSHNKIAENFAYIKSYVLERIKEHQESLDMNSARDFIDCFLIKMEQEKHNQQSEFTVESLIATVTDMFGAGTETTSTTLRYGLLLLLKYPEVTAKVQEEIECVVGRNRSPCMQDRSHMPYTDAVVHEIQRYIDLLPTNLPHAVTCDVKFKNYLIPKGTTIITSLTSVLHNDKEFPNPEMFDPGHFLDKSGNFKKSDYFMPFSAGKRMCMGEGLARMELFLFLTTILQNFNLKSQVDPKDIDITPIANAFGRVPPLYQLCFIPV
Assay: NVS_ADME_hCYP2C18: NovaScreen (NVS) CYP450-related Enzyme Activity (ADME) Assay for human CYP2C18 (AID 2283103; active = hit-call score of the fitted dose curve at least 0.9, where 1 is the maximum; inactive = score below 0.9)
Method: NVS_ADME_hCYP2C18 is a biochemical, single-readout assay that uses extracted gene-proteins in a cell-free assay. Measurements were taken 0.5 hour after chemical dosing in a 96-well plate.NVS_ADME_hCYP2C18 is one of one assay component(s) measured or calculated from the NVS_ADME_hCYP2C18 assay. It is designed to make measurements of enzyme activity, a form of enzyme reporter, as detected with fluorescence intensity signals by Fluorescence technology.Data from the assay component NVS_ADME_hCYP2C18 was analyzed into 1 assay endpoint. This assay endpoint, NVS_ADME_hCYP2C18, was analyzed in the positive analysis fitting direction relative to Acetonitrile as the negative control and baseline of activity. Using a type of enzyme reporter, loss-of-signal activity can be used to understand changes in the enzymatic activity as they relate to the gene CYP2C18. Furthermore, this assay endpoint can be referred to as a primary readout, because this assay has produced multiple assay endpoints where this one serves a enzymatic activity function. To generalize the intended target to other relatable targets, this assay endpoint is annotated to the cyp intended target family, where the subfamily is xenobiotic metabolism.
Binding assays used specific radioligands (tritiated, iodinated) with non-radioactive competitive displacement ligands in agonist or antagonist protocols (as indicated) and various reference compounds and inhibitors to titrate specific binding to receptors and transporters. Most enzyme assays (CYPs, kinases, phosphatases, proteases, HDACs) used recombinant protein and specific substrates (fluorescence mostly, some colorimetric and radioactive) and inhibitors, followed by a biochemical separation of substrate and product. All assays for the biochemical HTS were initially run in duplicate at a single concentration (10 uM for CYP450 assays and 25 uM for all others). […]

| Compound | AC50 |
| --- | --- |
| Clc1ccc(C2(Cn3cncn3)CC(Br)CO2)c(Cl)c1 (configuration not stated) | 6.47 µM (active) |
| COP(=S)(OC)Oc1ccc(Sc2ccc(OP(=S)(OC)OC)cc2)cc1 | 5.83 µM (active) |
| O=C1C2(Cl)C3(Cl)C4(Cl)C(Cl)(Cl)C5(Cl)C3(Cl)C1(Cl)C5(Cl)C24Cl (configuration not stated) | 0.519 µM (active) |

Target: human CYP2D6, CYP2D6 (gene 1565) (UniProt P10635)
Sequence (P10635 whole entry, looked up): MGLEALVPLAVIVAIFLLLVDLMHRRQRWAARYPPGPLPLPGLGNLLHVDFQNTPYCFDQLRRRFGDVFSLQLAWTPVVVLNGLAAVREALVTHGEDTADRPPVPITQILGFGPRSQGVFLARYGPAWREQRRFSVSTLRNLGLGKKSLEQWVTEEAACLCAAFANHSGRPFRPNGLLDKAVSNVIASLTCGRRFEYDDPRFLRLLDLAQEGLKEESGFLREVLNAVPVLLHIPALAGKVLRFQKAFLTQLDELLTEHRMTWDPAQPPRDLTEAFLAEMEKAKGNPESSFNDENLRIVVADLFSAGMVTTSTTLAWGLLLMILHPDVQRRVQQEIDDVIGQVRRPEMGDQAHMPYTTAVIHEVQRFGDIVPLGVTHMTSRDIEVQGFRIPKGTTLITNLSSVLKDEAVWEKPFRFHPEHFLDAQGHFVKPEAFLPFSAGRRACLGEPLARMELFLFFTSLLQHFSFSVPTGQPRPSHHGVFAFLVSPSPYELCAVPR
Assay: NVS_ADME_hCYP2D6: NovaScreen (NVS) CYP450-related Enzyme Activity (ADME) Assay for human CYP2D6 (AID 2283107)
Summary of the method: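 Cell-free assay using recombinant enzyme expressed in insect cells, with fluorescence-intensity readout of enzyme activity 1 hour after chemical dosing. Loss of signal versus acetonitrile negative control indicates inhibition. Primary screen ran in duplicate at 10 uM; actives were retested in concentration series.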

| Compound | AC50 |
| --- | --- |
| Nc1cccc2ccccc12 | 3.45 µM (active) |
| CCCCCCCCC(=O)NCc1ccc(O)c(OC)c1 | 3.45 µM (active) |
| CC(=O)[O][Hg][c]1ccccc1 | 4.16 µM (active) |
| COc1cc2c(cc1OC)[C@@]13CCN4CC5=CCO[C@H]6CC(=O)N2[C@H]1[C@H]6[C@H]5C[C@H]43 | 5 µM (active) |
| CCC(=O)C(CC(C)N(C)C)(c1ccccc1)c1ccccc1 (configuration not stated) | 1.23 µM (active) |
| CC(C)(C)c1cc(O)ccc1O | 7.54 µM (active) |
